# Assay results as given in ChEMBL document CHEMBL1961873, “Compounds: GSK PKIS; Assays: Nanosyn kinase panel” (2012).
# Molecular target: T1, NUAK family SNF1-like kinase 1 (Homo sapiens) (UniProt O60285)
# T1 sequence (whole entry): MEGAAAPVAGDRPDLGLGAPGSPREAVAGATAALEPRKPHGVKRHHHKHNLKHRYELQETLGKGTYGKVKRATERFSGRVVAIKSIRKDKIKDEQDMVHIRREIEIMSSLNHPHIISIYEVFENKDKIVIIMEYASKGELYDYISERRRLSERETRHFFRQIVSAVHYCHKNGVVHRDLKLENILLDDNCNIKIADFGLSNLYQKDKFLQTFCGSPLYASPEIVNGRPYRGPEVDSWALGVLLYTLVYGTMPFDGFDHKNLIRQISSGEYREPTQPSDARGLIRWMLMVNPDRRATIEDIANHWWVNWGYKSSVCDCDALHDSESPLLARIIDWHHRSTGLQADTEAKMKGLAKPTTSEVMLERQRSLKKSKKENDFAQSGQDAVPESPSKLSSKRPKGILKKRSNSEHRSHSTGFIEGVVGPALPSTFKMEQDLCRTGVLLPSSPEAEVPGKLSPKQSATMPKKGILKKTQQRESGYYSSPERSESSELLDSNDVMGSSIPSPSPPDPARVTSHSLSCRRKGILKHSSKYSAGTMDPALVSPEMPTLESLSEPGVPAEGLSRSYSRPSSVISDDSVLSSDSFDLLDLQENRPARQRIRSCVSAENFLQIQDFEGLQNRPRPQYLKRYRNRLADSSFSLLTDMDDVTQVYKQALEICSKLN
# Details: at 1 µM
row,Structure (SMILES),inhibition [%]
1,CCn1c(-c2nonc2N)nc2c(C#CC(C)(C)O)nc(O[C@@H](CN)c3ccccc3)cc21,69.6
2,Nc1nonc1-c1nc2cnccc2n1C1CCCCC1,6.7
3,CCn1c(-c2nonc2N)nc2c(C#CC(C)(C)O)ncc(OCC3CCNCC3)c21,37.2
4,NC(=O)c1sc(-n2cnc3cc(C(F)(F)F)ccc32)cc1OCc1ccccc1Br,2.91
5,Cc1cc(-c2ccco2)cc(C)c1/C=C/c1cncc(-c2nn[nH]n2)c1,-1.37
6,NS(=O)(=O)c1ccc(-c2ccc3c(NC(=O)C4CC4)n[nH]c3c2)cc1,8.32
7,COc1cc(C=NNc2ncnc3c2cnn3Cc2ccccc2)ccc1O,27.6
8,COc1cc2c(cc1Nc1nc(Nc3ccsc3C(N)=O)c3cc[nH]c3n1)N(C(=O)CN(C)C)CCC2,1.85
9,COc1cccc(COc2cc(-n3cnc4ccccc43)sc2C(N)=O)c1,8.04
10,NS(=O)(=O)c1ccc(N/C=C2\C(=O)Nc3ccc4ncsc4c32)cc1,69.1
11,COc1cccc(-n2ncc3c(N/N=C/c4ccncc4)ncnc32)c1,54.6
12,CCn1c(-c2nonc2N)nc2c(C#CC(C)(C)O)ncc(OC[C@@H]3CCCN3)c21,34.4
13,Fc1ccc(-c2ncn(C3CCNCC3)c2-c2ccnc(Oc3ccccc3)n2)cc1,2.38
14,CCn1c(-c2nonc2N)nc2c(C#CCN)ncc(OCCCN)c21,10.4

# Molecular target: T2, Serine/threonine-protein kinase BRSK1 (Homo sapiens) (UniProt Q8TDC3)
# T2 sequence (whole entry): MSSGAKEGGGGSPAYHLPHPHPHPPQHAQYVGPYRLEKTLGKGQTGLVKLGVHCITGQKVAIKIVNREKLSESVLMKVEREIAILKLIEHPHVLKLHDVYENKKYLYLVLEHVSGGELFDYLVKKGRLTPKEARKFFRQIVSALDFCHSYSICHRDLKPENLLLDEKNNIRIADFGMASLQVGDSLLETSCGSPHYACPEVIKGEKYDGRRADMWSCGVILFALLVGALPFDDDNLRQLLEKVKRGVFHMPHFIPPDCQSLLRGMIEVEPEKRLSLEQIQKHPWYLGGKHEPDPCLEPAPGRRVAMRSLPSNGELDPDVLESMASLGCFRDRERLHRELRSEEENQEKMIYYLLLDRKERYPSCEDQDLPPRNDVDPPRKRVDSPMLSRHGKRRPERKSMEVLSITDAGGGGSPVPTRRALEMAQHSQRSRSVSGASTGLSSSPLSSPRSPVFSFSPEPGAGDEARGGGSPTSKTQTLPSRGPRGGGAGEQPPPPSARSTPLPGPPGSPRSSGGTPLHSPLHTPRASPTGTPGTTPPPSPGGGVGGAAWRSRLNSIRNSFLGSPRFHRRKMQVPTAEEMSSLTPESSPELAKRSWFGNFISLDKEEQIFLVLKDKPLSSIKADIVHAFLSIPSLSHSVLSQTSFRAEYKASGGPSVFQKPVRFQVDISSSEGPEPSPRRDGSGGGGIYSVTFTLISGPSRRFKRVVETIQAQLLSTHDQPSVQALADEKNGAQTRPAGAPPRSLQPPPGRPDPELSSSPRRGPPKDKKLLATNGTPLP
# Details: at 0.1 µM
row,Structure (SMILES),inhibition [%]
1,CCn1c(-c2nonc2N)nc2c(C#CC(C)(C)O)nc(O[C@@H](CN)c3ccccc3)cc21,6.66
2,Nc1nonc1-c1nc2cnccc2n1C1CCCCC1,-0.55
3,CCn1c(-c2nonc2N)nc2c(C#CC(C)(C)O)ncc(OCC3CCNCC3)c21,0.32
4,NC(=O)c1sc(-n2cnc3cc(C(F)(F)F)ccc32)cc1OCc1ccccc1Br,1.16
5,Cc1cc(-c2ccco2)cc(C)c1/C=C/c1cncc(-c2nn[nH]n2)c1,-0.09
6,NS(=O)(=O)c1ccc(-c2ccc3c(NC(=O)C4CC4)n[nH]c3c2)cc1,3.64
7,COc1cc(C=NNc2ncnc3c2cnn3Cc2ccccc2)ccc1O,-0.74
8,COc1cc2c(cc1Nc1nc(Nc3ccsc3C(N)=O)c3cc[nH]c3n1)N(C(=O)CN(C)C)CCC2,0.07
9,COc1cccc(COc2cc(-n3cnc4ccccc43)sc2C(N)=O)c1,-0.43
10,NS(=O)(=O)c1ccc(N/C=C2\C(=O)Nc3ccc4ncsc4c32)cc1,17.6
11,COc1cccc(-n2ncc3c(N/N=C/c4ccncc4)ncnc32)c1,11.2
12,CCn1c(-c2nonc2N)nc2c(C#CC(C)(C)O)ncc(OC[C@@H]3CCCN3)c21,-0.75
13,Fc1ccc(-c2ncn(C3CCNCC3)c2-c2ccnc(Oc3ccccc3)n2)cc1,-0.19
14,CCn1c(-c2nonc2N)nc2c(C#CCN)ncc(OCCCN)c21,4.54
